Only some compounds are listed: those with a hit (about 19% of all), similar ones and a draw of the others.
ELG1 repair inh: inhibitors of ELG1-dependent DNA repair in HEK293T cells; HEK293T ELG1-luciferase reporter, luminescence, 16 h; DNA damage induced by 5-fluorouridine; Potency, µM (titrated, usually from 46.1 µM), for the others: top-dose activity change, negative = inhibition, hits mostly inhibitors; 2.3% of 330,000 active; AID 504467; note: potency is the fitted concentration of half-maximal effect; nearly all actives have a fitted effect of over 55% in size
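Cells (2,000 per well) received 5-fluorouridine plus test compound or DMSO and were incubated 16 hr at 37 °C, 5% CO2. Luciferase activity was read by luminescence 30 min after ONE-Glo addition; signal suppression marked inhibition of damage-induced ELG1 function.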
HT1080NT lethal: kills 2HG-producing HT-1080-NT fibrosarcoma cells. Potency, µM (series often up to 46.1 µM), without a hit: at the highest dose activity, negative = less viability, actives largely listed as cytotoxic. AID 686970. 1.6% of 360,000 active. HT-1080-NT fibrosarcoma viability, CellTiter-Glo ATP luminescence, 48 h;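 note: NT is the 2HG producing partner of a matched IDH1 knockdown line; potency is the fitted concentration of half-maximal effect; 0% = DMSO-treated cells and -100% = media-only wells without cells; nearly all actives have a fitted effect of over 55% in size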
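HT-1080-NT fibrosarcoma cells (2HG-overproducing), 750 cells/well in RPMI with 5% FBS, dosed after 2 h and incubated 48 h at 37C. CellTiter-Glo luminescence normalized to DMSO and no-cell wells; concentration-response curves fitted and classed.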
TDP1 cell noCPT: qHTS for Inhibitors of human tyrosyl-DNA phosphodiesterase 1 (TDP1): qHTS in cells in absence of CPT | Potency, µM (top dose mostly 46.2 µM), for the others: at the top dose activity change, negative = growth inhibition, hits mostly inhibitors | DT40 Tdp1-/- hTDP1 cells, no CPT, ATP luminescence, 48 h | 15% of 420,000 active; note: potency is the fitted concentration of half-maximal effect; nearly all actives have a fitted effect of over 55% in size
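Luminescent ATP content (CellTiter-Glo) served as the growth readout. Knockout chicken DT40 cells expressing human TDP1 were exposed to compounds without camptothecin for a minimum 48 hr at 37 °C.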
TDP1 cell CPT: DT40-hTDP1 cell growth loss with CPT. chicken DT40 Tdp1-/-;hTDP1 cells + 20 nM CPT, ATP luminescence, 48 h. Potency, µM (titrated, usually from 46.2 µM), inactives show at the highest dose activity change, negative = growth inhibition, usual class: inhibitors. 12% of 420,000 active; note: potency is the fitted concentration of half-maximal effect; nearly all actives have a fitted effect of over 55% in size
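Chicken DT40 Tdp1-/- cells stably complemented with human TDP1 were seeded at 400 cells/well in medium containing 20 nM camptothecin, exposed to pin-transferred compounds, and grown at 37 °C for at least 48 hr. Viability was read as ATP luminescence.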
IL-1B inflam inh: inflammasome signaling inhibition, IL-1 beta readout; THP-1 LPS/ATP IL-1B secretion, AlphaLISA, 16 h; active compounds read low; activity change, % at 57.5 µM; 4.7% of 360,000 active; AID 743279; in the data active = activity change below about -50%; inconclusive = mostly about -30% to -49%
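THP-1 cells pretreated 1 hr with compounds (up to 57.5 uM final), then stimulated with LPS (250 ng/mL final) plus ATP (1.25 mM final); secreted IL-1B measured by AlphaLISA after 16 hr, decreased signal indicating inhibition.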
HT1080 IDH1KD tx: toxicity to HT-1080 IDH1 knockdown cells (counter line). AID 686971. Potency, µM (doses to about 46.1 µM), inactives show top-dose activity, negative = toxicity, usual class: cytotoxic. 2% of 360,000 active. HT-1080 IDH1 knockdown viability, ATP luminescence, 48 h;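 note: potency is the fitted concentration of half-maximal effect; 0% = DMSO wells and -100% = cell-free medium wells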
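Knockdown cells (IDH1KD HT-1080) received compounds 2 h after plating at 750 cells/well and were kept 48 h at 37 °C in 5% FBS RPMI. A CellTiter-Glo luminescence read gave % activity for curve fitting.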
* marks the source's active call; other numbers are inactive results. Unless noted, calls come from the whole dose curve; as a rule, active = well fitted curve in the direction sought with a large enough effect; inconclusive = small, poorly fitted or top-dose-only effect, or another doubt; inactive = no such curve, though single readings can be large; an effect the other way counts as inactive or inconclusive. Unless noted, % is set by controls: 0 for no effect and ±100 for the full control effect.

How did Cc1nn(C2CCS(=O)(=O)C2)c(C)c1CN(C)C(=O)c1ccccc1 (centres undefined) do in these assays?
ELG1 repair inh: 12%; HT1080NT lethal: 6%; TDP1 cell noCPT: 1%; TDP1 cell CPT: -15%; IL-1B inflam inh: 1; HT1080 IDH1KD tx: 5%

What do the screens show for `CCCn1cc(S(=O)(=O)c2ccc(C)cc2)c(=O)c2cc(F)c(N3CCCC3)cc21`?
TDP1 cell noCPT: -27%; TDP1 cell CPT: inconclusive

How did CC(=O)N1CCCC(C)(C(=O)Nc2ccc3oc(C)nc3c2)C1 (centres undefined) do in these assays?
HT1080NT lethal: 14%; TDP1 cell noCPT: -12%; TDP1 cell CPT: -10%; IL-1B inflam inh: 26; HT1080 IDH1KD tx: 12%

How did Cc1ccc(Cn2c(=O)n(Cc3ccc(Cl)cc3)c(=O)c3cccnc32)cc1 do in these assays?
TDP1 cell noCPT: inconclusive; TDP1 cell CPT: -30%

How did CCOc1ccccc1N1CC(C(=O)NCCC2=CCCCC2)CC1=O (centres undefined) do in these assays?
HT1080NT lethal: 0%; TDP1 cell noCPT: -29%; TDP1 cell CPT: inconclusive; IL-1B inflam inh: -18; HT1080 IDH1KD tx: -3%

Results for CCC(c1nnnn1-c1ccc2c(c1)OCCO2)N1CCc2ccccc2C1 (centres undefined) ?
HT1080NT lethal: -2%; TDP1 cell noCPT: inconclusive; TDP1 cell CPT: inconclusive; IL-1B inflam inh: 4; HT1080 IDH1KD tx: -9%

How did COc1ccccc1N1CCN(C(=S)NC(=O)c2ccc([N+](=O)[O-])cc2)CC1 do in these assays?
HT1080NT lethal: -13%; TDP1 cell noCPT: 21µM*; TDP1 cell CPT: 21µM*; IL-1B inflam inh: -4; HT1080 IDH1KD tx: -26%

Results for Cc1cc(C)nc(SC2CC(=O)N(c3ccc(Cl)cc3)C2=O)n1 (centres undefined) ?
ELG1 repair inh: 7%; HT1080NT lethal: 6%; TDP1 cell noCPT: 21µM*; TDP1 cell CPT: inconclusive; IL-1B inflam inh: 15; HT1080 IDH1KD tx: 1%

What do the screens show for `COc1ccc(-c2cc(C(F)(F)F)nc(SCc3cccc(C(=O)O)c3)n2)cc1`?
ELG1 repair inh: 4%; HT1080NT lethal: 5%; TDP1 cell noCPT: -9%; TDP1 cell CPT: -17%; IL-1B inflam inh: -1; HT1080 IDH1KD tx: -2%

How did N#Cc1cc2[nH]c3ccccc3c2[n+](-c2ccc([N+](=O)[O-])cc2)c1N do in these assays?
ELG1 repair inh: -2%; HT1080NT lethal: -30%; TDP1 cell noCPT: inconclusive; TDP1 cell CPT: 8%; IL-1B inflam inh: -97*; HT1080 IDH1KD tx: -2%

How did O=S(=O)(c1ccccc1)N1CCN(c2ccnc3cc(Cl)ccc23)CC1 do in these assays?
ELG1 repair inh: inconclusive; HT1080NT lethal: -27%; TDP1 cell noCPT: inconclusive; TDP1 cell CPT: 16µM*; IL-1B inflam inh: -86*; HT1080 IDH1KD tx: inconclusive

How did Cc1ccc(-c2csc3ncnc(-n4cnc5ccccc54)c23)cc1 do in these assays?
ELG1 repair inh: 10µM*; HT1080NT lethal: 16µM*; TDP1 cell noCPT: 18µM*; TDP1 cell CPT: inconclusive; IL-1B inflam inh: inconclusive; HT1080 IDH1KD tx: 21µM*

How did COc1ccc(-c2cn3cccnc3n2)cc1F do in these assays?
ELG1 repair inh: inconclusive; HT1080NT lethal: -10%; TDP1 cell noCPT: -18%; TDP1 cell CPT: 4%; IL-1B inflam inh: -7; HT1080 IDH1KD tx: 10%

How did COc1cc(CC(=O)OCn2nnc3ccccc3c2=O)cc(OC)c1OC do in these assays?
ELG1 repair inh: -1%; HT1080NT lethal: 12%; TDP1 cell noCPT: -3%; TDP1 cell CPT: 1%; IL-1B inflam inh: 0; HT1080 IDH1KD tx: 10%

How did Cc1ccc(C(=O)C2CCN(CC(=O)N3CCN(c4ccc(F)cc4)CC3)CC2)cc1 do in these assays?
ELG1 repair inh: inconclusive; HT1080NT lethal: -19%; TDP1 cell noCPT: 18µM*; TDP1 cell CPT: inconclusive; IL-1B inflam inh: -55*; HT1080 IDH1KD tx: -22%

Results for CCOC(=O)c1cnc2ccc(OC)cc2c1NCc1ccccc1 ?
ELG1 repair inh: -29%; HT1080NT lethal: 0%; TDP1 cell noCPT: inconclusive; TDP1 cell CPT: inconclusive; IL-1B inflam inh: 2; HT1080 IDH1KD tx: -4%

What do the screens show for `COc1ccc(C2=Nc3ccccc3N(C(=O)c3ccc(C(F)(F)F)cc3)C2C(=O)Nc2c(C)cccc2C)cc1` (centres undefined)?
HT1080NT lethal: 15%; TDP1 cell noCPT: inconclusive; TDP1 cell CPT: inconclusive; IL-1B inflam inh: -11; HT1080 IDH1KD tx: 2%

How did O=C(NCC(c1ccco1)N1CCCCC1)c1ccc(COc2ccc(Cl)cc2)cc1 (centres undefined) do in these assays?
HT1080NT lethal: 18µM*; TDP1 cell noCPT: 13µM*; TDP1 cell CPT: 21µM*; IL-1B inflam inh: -75*; HT1080 IDH1KD tx: inconclusive

What do the screens show for `CC(=O)N1CCc2cc(Br)cc(S(=O)(=O)CCC(=O)N3CCN(c4ccc(F)cc4)CC3)c21`?
TDP1 cell noCPT: inconclusive; TDP1 cell CPT: -16%

What do the screens show for `CC(=O)Nc1ccc(NC(=O)c2ccc(-c3ccccc3Cl)o2)cc1`?
ELG1 repair inh: 8%; HT1080NT lethal: 3%; TDP1 cell noCPT: -28%; TDP1 cell CPT: inconclusive; IL-1B inflam inh: -18; HT1080 IDH1KD tx: 5%

What do the screens show for `CC12C=CC(=O)C=C1C(F)CC1C3CCC(O)(C(=O)CO)C3(C)CC(O)C12F` (centres undefined)?
HT1080NT lethal: inconclusive; TDP1 cell noCPT: inconclusive; TDP1 cell CPT: -13%; IL-1B inflam inh: -24; HT1080 IDH1KD tx: inconclusive

What do the screens show for `Cc1cccc(C2NC(c3cccc(C)c3)C([N+](=O)[O-])C(C)(C)C2[N+](=O)[O-])c1` (centres undefined)?
ELG1 repair inh: -16%; HT1080NT lethal: 4%; TDP1 cell noCPT: 16µM*; TDP1 cell CPT: inconclusive; IL-1B inflam inh: -8; HT1080 IDH1KD tx: 8%

Results for N/C(=N\OC(=O)CC(c1ccccc1)c1ccccc1)c1cccnc1 ?
ELG1 repair inh: -7%; HT1080NT lethal: inconclusive; TDP1 cell noCPT: inconclusive; TDP1 cell CPT: 12µM*; IL-1B inflam inh: inconclusive; HT1080 IDH1KD tx: inconclusive

How did COc1ccc(NC(=O)CN(C)S(=O)(=O)c2ccc3[nH]c4c(c3c2)CCCC4)cc1OC do in these assays?
TDP1 cell noCPT: 16µM*; TDP1 cell CPT: inconclusive

How did O=C(Nc1nnc([C@H]2C[C@H](O)[C@@H](CO)O2)s1)c1cccc(OC(F)(F)F)c1 do in these assays?
HT1080NT lethal: 7%; TDP1 cell noCPT: -12%; TDP1 cell CPT: -13%; IL-1B inflam inh: 28; HT1080 IDH1KD tx: 23%

What do the screens show for `CCCCSCCCNC(=O)Nc1ccc(C)c(C)c1`?
ELG1 repair inh: -13%; HT1080NT lethal: -9%; TDP1 cell noCPT: -11%; TDP1 cell CPT: -7%; IL-1B inflam inh: -28; HT1080 IDH1KD tx: -4%

Bioassay records (PubChem)
